Compounds without any hit were thinned out: in the full panel of roughly 83,000, 20% have a hit.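 Single-concentration screen, 48 h exposure, 96-well plates. Endpoint: percent growth. Below 10 = active.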 Values without a mark were called inactive. The source made the active and inactive calls.
Legend:
Experiment in all cases: NCI-60 one-dose screen, 48 h (100 = growth as untreated, 0 = no growth, -100 = all killed)
NCI-H23 lung = details: 10 µM unless noted
NCI-H226 lung = details: 10 µM unless noted
NCI-H322M lung = details: 10 µM unless noted
HOP-62 NSCLC = details: 10 µM unless noted
NCI-H460 lung = details: 10 µM unless noted
HOP-92 NSCLC = details: 10 µM unless noted
NCI-H522 lung = details: 10 µM unless noted
A549/ATCC NSCLC = details: 10 µM unless noted
786-0 renal = details: 10 µM unless noted
COLO 205 colon = details: 10 µM unless noted
DU-145 prostate = details: 10 µM unless noted
K-562 leukemia = details: 10 µM unless noted
MALME-3M melanoma = details: 10 µM unless noted
MDA-MB-231 breast = details: 10 µM unless noted
RXF 393 renal = details: 10 µM unless noted
SF-268 CNS = details: 10 µM unless noted
SF-295 CNS = details: 10 µM unless noted
SF-539 CNS = details: 10 µM unless noted
M14 melanoma = details: 10 µM unless noted
UACC-257 melanoma = details: 10 µM

Structure (SMILES)	growth (NCI-H23 lung)	growth (NCI-H226 lung)	growth (NCI-H322M lung)	growth (HOP-62 NSCLC)	growth (NCI-H460 lung)	growth (HOP-92 NSCLC)	growth (NCI-H522 lung)	growth (A549/ATCC NSCLC)	growth (786-0 renal)	growth (COLO 205 colon)	growth (DU-145 prostate)	growth (K-562 leukemia)	growth (MALME-3M melanoma)	growth (MDA-MB-231 breast)	growth (RXF 393 renal)	growth (SF-268 CNS)	growth (SF-295 CNS)	growth (SF-539 CNS)	growth (M14 melanoma)	growth (UACC-257 melanoma)
C/C=C/[C@@H]1C=C[C@@H]2C[C@H](C)CC[C@H]2[C@]1(C)/C(O)=C1/C(=O)[C@H](CO)N(C)C1=O	56.8%	69.1%	61.6%	37.9%	54.7%	56.9%	58.2%	42.3%	47.3%	78.1%	56.5%	46.5%	79.5%	80.1%	64.9%	54.8%	43.3%	58.5%	62.2%	–
COc1cc(O)c2c(c1)[C@H]1O[C@@H]1C[C@H](O)[C@H](O)C(=O)/C=C\C[C@H](C)OC2=O	25.7%	37.9%	85.7%	68.7%	68.1%	-8.48% (active)	4.82% (active)	72.3%	66%	9.13% (active)	55.3%	29.9%	-24.1% (active)	48.7%	8.74% (active)	74.4%	81.7%	61.7%	9.43% (active)	–
Cn1c2ccc(Br)cc2c2c3c(c4c5cc(F)ccc5oc4c21)C(=O)N(O)C3=O	77.2%	90.8%	103%	47.1%	45.9%	82.5%	72.1%	98.4%	97.6%	93.7%	88.1%	82.8%	-95.9% (active)	85.3%	–	70.7%	89.9%	83.5%	89.4%	104%
CC1(C)CC[C@]2(C(=O)N3CCCN(CC#N)CC3)CC[C@]3(C)C(=CC[C@@H]4[C@@]5(C)CC[C@H](O)C(C)(C)[C@@H]5CC[C@]43C)[C@H]2C1	55.6%	71.1%	94.9%	70.8%	16.8%	19.3%	67.5%	39.1%	68.6%	-15.5% (active)	78.5%	3.77% (active)	77.8%	55.6%	–	69.2%	91.7%	68.5%	65.7%	50.6%
CC(C)C[C@H]1C(=O)O[C@H](C(C)C)C(=O)N(C)[C@@H](C(C)C)C(=O)O[C@H](C(C)C)C(=O)N(C)[C@@H](C(C)C)C(=O)O[C@H](C(C)C)C(=O)N1C	6.64% (active)	20.5%	13.3%	14.7%	8.47% (active)	-23.2% (active)	1.72% (active)	12.6%	23.3%	-89% (active)	24.4%	8.19% (active)	18%	8.5% (active)	19.1%	20.4%	5.53% (active)	22.3%	18.5%	–
C/C(=C(/C)C1CC1CCN(C(=O)c1ccccn1)S(=O)(=O)c1ccc(C)cc1)C1CCCCC1 (centres undefined)	84.2%	97%	105%	102%	100%	104%	85.1%	97%	95.5%	108%	98.9%	96.8%	104%	91.5%	115%	97.5%	90.4%	99.4%	101%	96.7%
CC1=CC(=O)CC(C)(C)[C@@]1(O)/C=C/C(C)=C\C(=O)O	-29.3% (active)	-46.5% (active)	-11.3% (active)	-41.6% (active)	-6.19% (active)	-14.6% (active)	-41.6% (active)	-27.6% (active)	-43.2% (active)	-57.6% (active)	-21.8% (active)	0.164% (active)	-57.5% (active)	-18% (active)	-64.2% (active)	-5.99% (active)	-38.7% (active)	-46.5% (active)	-77.3% (active)	–

From PubChem BioAssay (NCI)
